Values without a mark were called inactive. Results filed as inconclusive are left out. Where a call stands in place of a potency, no number is given. Active and inactive are the calls of the source. Unless noted, the call rests on the fitted dose curve; in most records, active means well fitted curve in the direction sought with a large enough effect; inconclusive means small, poorly fitted or top-dose-only effect, or another doubt; inactive means no such curve, though single readings can be large; an effect the other way counts as inactive or inconclusive.
Key:
[1] = biological target: Nuclear receptor ROR-gamma (Homo sapiens) (UniProt P51449); experiment: qHTS assay for small molecule antagonists of the retinoid-related orphan receptor gamma (ROR-gamma) signaling pathway (AID 651802); further: series mostly up to about 92 µM; nearly all actives have a fitted effect of over 60% in size
Nuclear receptor ROR-gamma (Homo sapiens), sequence (P51449 whole entry, looked up): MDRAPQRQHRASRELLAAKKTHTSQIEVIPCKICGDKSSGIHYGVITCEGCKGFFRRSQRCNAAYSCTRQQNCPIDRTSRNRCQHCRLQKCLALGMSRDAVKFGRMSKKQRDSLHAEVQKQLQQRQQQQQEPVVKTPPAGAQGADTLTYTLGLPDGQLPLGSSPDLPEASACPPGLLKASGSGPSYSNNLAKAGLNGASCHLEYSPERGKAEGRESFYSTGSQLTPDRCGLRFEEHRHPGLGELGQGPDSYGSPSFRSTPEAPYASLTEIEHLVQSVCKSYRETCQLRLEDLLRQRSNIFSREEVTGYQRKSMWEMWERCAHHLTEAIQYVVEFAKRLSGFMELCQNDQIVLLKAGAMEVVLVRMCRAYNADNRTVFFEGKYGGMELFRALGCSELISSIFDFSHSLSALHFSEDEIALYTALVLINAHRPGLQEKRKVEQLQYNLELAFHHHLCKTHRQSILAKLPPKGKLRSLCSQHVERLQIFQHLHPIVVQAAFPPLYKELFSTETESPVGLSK
Method in brief: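 CHO cells carrying TET-inducible ROR-gamma and an ROR response element–luciferase reporter were exposed to compound, then induced with doxycycline. After 16hr at 37C, luminescence was read; lower signal indicates antagonism.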

[2] = biological target: Arylsulfatase A (Homo sapiens) (UniProt P15289); experiment: qHTS screen for enhancers of Arylsulfatase A (ASA1): LOPAC Validation Assay (AID 720538)
Arylsulfatase A (Homo sapiens), sequence (P15289 whole entry, looked up): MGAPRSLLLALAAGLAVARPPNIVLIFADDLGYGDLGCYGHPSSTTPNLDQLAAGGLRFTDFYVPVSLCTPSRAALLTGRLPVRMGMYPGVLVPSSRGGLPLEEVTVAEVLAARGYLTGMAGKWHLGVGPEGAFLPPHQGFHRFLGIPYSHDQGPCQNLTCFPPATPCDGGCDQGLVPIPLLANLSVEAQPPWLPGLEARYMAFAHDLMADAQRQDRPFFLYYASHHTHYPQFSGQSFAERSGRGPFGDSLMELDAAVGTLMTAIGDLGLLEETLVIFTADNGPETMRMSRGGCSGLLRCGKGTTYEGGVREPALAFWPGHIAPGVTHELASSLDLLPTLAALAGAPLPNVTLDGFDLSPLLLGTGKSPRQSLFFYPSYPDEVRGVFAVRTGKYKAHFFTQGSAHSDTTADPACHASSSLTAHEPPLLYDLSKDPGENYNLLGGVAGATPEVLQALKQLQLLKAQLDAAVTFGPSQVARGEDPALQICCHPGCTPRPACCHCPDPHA
Method in brief: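 MLD patient fibroblasts (SV40, ASA-I179S), 1536-well; adhere 6 hrs; cpd 48h, 37 degree C, 5% CO2; pNCS 0.5mM final in lysis buffer, 14h RT; stop 1N NaOH final; fluor. Ex525/Em598.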

[3] = qHTS for compounds that reverse cellular toxicity of Amyloid beta (A-beta) peptide in yeast: LOPAC Validation Assay (AID 720559)
Method in brief: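 Medium dispensed, compounds pinned, A-beta yeast suspension added; plates held at 30 C for 48 hr; absorbance measured at 600 nm to gauge growth; values scaled between DMSO and FeCl3/clioquinol (equimolar) controls.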

[4] = qHTS for Activators of Parkin Expression: LOPAC Validation Assay (NLuc Reporter) (AID 720572; further: potency means the concentration at half of the fitted maximal effect)
Method in brief: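 Neuronal line stably carrying a FLuc/NLuc coincidence reporter under the Parkin promoter, seeded 24 h, then dosed in 7-point series for 24 h at 37 C. NLuc luminescence read after FLuc; normalized to DMSO and positive control (100%).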

[5] = qHTS for Activators of Parkin Expression: LOPAC Validation Assay (FLuc Reporter) (AID 720573; further: potency means the concentration at half of the fitted maximal effect)
Method in brief: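 Cells seeded, 24 h; compounds pinned, 7-pt dose response; 24 h at 37 C/5% CO2; volume reduced; FLuc reagent 10 min RT; luminescence read. Normalization: DMSO = 0, positive control = 100%.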

[6] = qHTS assay for small molecule agonists of the antioxidant response element (ARE) signaling pathway measured by Nrf2-dependant transcriptional activity (AID 720636; active means well fitted curve in the direction sought with a large enough effect in the repeat runs; an effect the other way counts as inactive or inconclusive)
Method in brief: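 Nrf2-dependent transcription read as ONE-Glo luciferase signal from ARE-luc HepG2 reporter cells after 16 hr compound treatment at 37 C, 5% CO2, in assay medium with 1% dialyzed FBS.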

[7] = qHTS assay for small molecule antagonists of the retinoid-related orphan receptor gamma (ROR-gamma) signaling pathway - cell viability counter screen (AID 720652; active means well fitted curve in the direction sought with a large enough effect in the repeat runs; an effect the other way counts as inactive or inconclusive;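 further: series mostly up to about 92 µM; compound exposure lasted 16 hr before ATP read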)
Method in brief: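 Counter screen in CHO cells carrying TET-inducible ROR-gamma and an ROR response element-luciferase reporter; cells plated 5 hr, compound pinned, doxycycline added, then 16 hr at 37 C. Viability read as intracellular ATP by CellTiter-Glo luminescence.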

[8] = qHTS assay for small molecule agonists of the antioxidant response element (ARE) signaling pathway measured by Nrf2-dependant transcriptional activity - cell viability counter screen (AID 720653; active means well fitted curve in the direction sought with a large enough effect in the repeat runs; an effect the other way counts as inactive or inconclusive); details: ARE-bla HepG2 viability, CellTiter-Glo ATP luminescence, 16 h; stronger effect = lower value
Method in brief: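 ARE-bla HepG2 cells (2,000/well) rested 5 hrs at 37C/5% CO2, then exposed to compounds in DMSO for 16 hrs. Viability was read in the same wells as intracellular ATP by luminescence, 30 min at room temperature after reagent addition.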

[9] = biological target: T1, Hexokinase-4 (Homo sapiens) + Glucokinase regulatory protein (Homo sapiens) (UniProt P35557+Q14397); experiment: qHTS assay for inhibitors of recombinant human GCK-GKRP interaction: Diaphorase-coupled assay (AID 743205)
T1 sequence (P35557 whole entry, looked up): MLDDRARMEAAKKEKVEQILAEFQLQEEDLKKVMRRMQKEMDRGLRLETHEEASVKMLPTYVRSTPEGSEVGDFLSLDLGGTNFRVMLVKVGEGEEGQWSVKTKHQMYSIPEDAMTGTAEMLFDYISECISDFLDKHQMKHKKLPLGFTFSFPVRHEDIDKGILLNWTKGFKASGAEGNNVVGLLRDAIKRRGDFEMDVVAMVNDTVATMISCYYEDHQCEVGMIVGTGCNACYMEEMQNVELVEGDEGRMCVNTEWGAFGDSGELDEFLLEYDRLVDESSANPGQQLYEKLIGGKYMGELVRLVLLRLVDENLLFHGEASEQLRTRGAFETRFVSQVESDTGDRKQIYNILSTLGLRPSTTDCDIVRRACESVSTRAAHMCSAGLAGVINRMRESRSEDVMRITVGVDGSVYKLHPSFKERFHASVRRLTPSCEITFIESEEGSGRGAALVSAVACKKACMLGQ
T1 sequence (Q14397 whole entry, looked up): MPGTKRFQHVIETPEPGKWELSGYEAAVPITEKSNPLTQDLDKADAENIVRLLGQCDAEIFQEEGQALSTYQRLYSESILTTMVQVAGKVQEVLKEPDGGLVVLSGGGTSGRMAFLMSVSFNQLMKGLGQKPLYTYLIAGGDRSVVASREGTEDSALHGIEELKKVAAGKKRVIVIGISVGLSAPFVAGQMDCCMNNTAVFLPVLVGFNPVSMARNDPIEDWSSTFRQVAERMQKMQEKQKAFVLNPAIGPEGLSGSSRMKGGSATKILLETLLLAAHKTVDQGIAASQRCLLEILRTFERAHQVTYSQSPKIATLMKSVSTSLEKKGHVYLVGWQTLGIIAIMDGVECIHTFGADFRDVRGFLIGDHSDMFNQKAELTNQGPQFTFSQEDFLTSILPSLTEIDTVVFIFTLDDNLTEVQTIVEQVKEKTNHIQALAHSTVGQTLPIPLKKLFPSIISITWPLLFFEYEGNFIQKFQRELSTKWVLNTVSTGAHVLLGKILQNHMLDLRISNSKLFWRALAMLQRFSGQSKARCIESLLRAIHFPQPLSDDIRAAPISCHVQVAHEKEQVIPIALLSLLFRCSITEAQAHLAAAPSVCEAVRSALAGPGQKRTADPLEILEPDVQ
Method in brief: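 25 mM Hepes pH 7.6, 5 mM glucose, 0.4 mM ATP, 4 U/ml G6PDH; 10 nM each GST-GCK/FLAG-GKRP. Kinetic fluorescence read, 1/min × 30 min. Normalized: DMSO ± enzyme = max/min.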

[10] = biological target: T1, Hexokinase-4 (Homo sapiens) + Glucokinase regulatory protein (Homo sapiens); experiment: qHTS assay for inhibitors of recombinant human GCK-GKRP interaction: ADP-Glo assay (AID 743206)
Method in brief: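 GST-GCK and FLAG-GKRP (15 nM each in the dispensed mix, with 2 uM S6P) react with 0.4 mM ATP and 5 mM glucose (final) in Hepes pH 7.6 for 60 min at room temperature. ADP is measured by ADP-Glo luminescence.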

[11] = qHTS Assay for Identifying Gametocytocidal Compounds (AID 743244); further: potency means the concentration at half of the fitted maximal effect;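 on max response: actives lower the fluorescent signal which means gametocytes are killed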; details: P. falciparum 3D7 stage III-V gametocytes, alamarBlue, 72 h; max response: stronger effect = lower value
Method in brief: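 In this qHTS viability screen, late-stage 3D7 gametocytes are incubated with compound for 72 h, then with alamarBlue for 24 h; reduced resorufin fluorescence marks killing.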

[12] = qHTS assay for cell viability of HEK293 cells (AID 743288); details: ATP luminescence (CellTiter-Glo), 18 h; max response: stronger effect = lower value; further: nearly all actives have a fitted effect of over 50% in size
Method in brief: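 HEK293 parental, 2,000 cells/well; ≥5 h pre-incubation 37 C; pintool compound addition; 18 h, 37 C; CellTiter-Glo 30 min RT; luminescence read.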

[13] = qHTS assay for cell viability of the p53RE-bla HCT-116 cell line (AID 743292); further: nearly all actives have a fitted effect of over 55% in size; further: potency means the concentration at half of the fitted maximal effect
Method in brief: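 ATP-based luminescent viability (CellTiter-Glo, 30 min RT) after 16 h compound treatment at 37 C of p53RE-bla HCT-116 cells, seeded at 4,000 cells/well and rested 5 h before dosing.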

[14] = biological target: T1, Hexokinase-4 (Homo sapiens) + Glucokinase regulatory protein (Homo sapiens); experiment: qHTS assay for inhibitors of recombinant human GCK-GKRP interaction: HTRF assay (AID 743207)
Method in brief: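 5 nM GST-GCK + 5 nM FLAG-GKRP + 2 uM S6P, pH 7.1 buffer (25 mM Hepes, 2 mM MgCl2, 25 mM KCl, 1 mM DTT, Tween/BSA); pin-transferred cpd; anti-FLAG XL665/anti-GST K; 60 min RT; HTRF.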

[15] = biological target: Tyrosine-protein kinase Yes (Homo sapiens) (UniProt P07947); experiment: qHTS for small molecule inhibitors of Yes1 kinase: Primary Screen (AID 686947); details: Yes1 kinase biochemical qHTS inhibition; further: potency means the concentration at half of the fitted maximal effect; nearly all actives have a fitted effect of over 60% in size
Tyrosine-protein kinase Yes (Homo sapiens), sequence (P07947 whole entry, looked up): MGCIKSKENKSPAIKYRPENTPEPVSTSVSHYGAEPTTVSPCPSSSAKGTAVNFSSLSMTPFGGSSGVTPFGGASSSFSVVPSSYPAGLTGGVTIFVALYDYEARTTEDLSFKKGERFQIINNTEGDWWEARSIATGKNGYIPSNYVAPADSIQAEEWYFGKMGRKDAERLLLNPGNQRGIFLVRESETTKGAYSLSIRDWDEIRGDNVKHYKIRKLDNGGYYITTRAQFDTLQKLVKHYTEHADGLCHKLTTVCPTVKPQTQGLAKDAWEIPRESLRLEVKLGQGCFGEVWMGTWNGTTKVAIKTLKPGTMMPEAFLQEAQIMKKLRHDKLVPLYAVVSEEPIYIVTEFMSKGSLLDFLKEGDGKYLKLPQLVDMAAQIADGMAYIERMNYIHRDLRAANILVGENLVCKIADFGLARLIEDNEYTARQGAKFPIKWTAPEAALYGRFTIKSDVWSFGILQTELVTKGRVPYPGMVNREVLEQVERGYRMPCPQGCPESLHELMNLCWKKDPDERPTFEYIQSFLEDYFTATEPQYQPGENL
Method in brief: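 ADP-Glo luminescence readout; final 4 nM Yes1, 0.1 mM ATP, 0.3 mg/mL poly(E4Y), Tris pH 7.5, MgCl2, DTT, Brij-35. 20 min compound preincubation, 60 min reaction at RT. Normalized to DMSO wells with and without enzyme.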

[16] = qHTS for small molecule inhibitors of Yes1 kinase: Counter Assay (AID 686950);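 further: no kinase present so only ADP-Glo detection of a fixed ADP amount is tested; luminescence from ADP-Glo reporting ADP in a fixed ATP and ADP mixture; series mostly up to about 77 µM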
Method in brief: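 Enzyme-free ADP-Glo interference check: compounds were preincubated 20 min in buffer, then an ATP/ADP mix (0.08 mM ATP, 0.02 mM ADP final) was added for 60 min at room temperature before two-step ADP-Glo luminescence detection.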

NC(=O)c1ccccc1
outcome [1]: inactive | Potency [2]: inactive | outcome [3]: inactive | Potency [4]: inactive | Potency [5]: inactive | outcome [6]: inactive | outcome [7]: inactive | max response [8]: -5% | Potency [9]: inactive | Potency [10]: inactive | max response [11]: -3.76% | max response [12]: -1.67% | Potency [13]: inactive

CCC1(O)CC2CN(CCc3c([nH]c4ccccc34)[C@@](C(=O)OC)(c3cc4c(cc3OC)N(C)C3[C@]45CCN4CC=C[C@@](CC)([C@@H](OC(C)=O)[C@]3(O)C(=O)OC)[C@H]45)C2)C1 (some centres not stated)
Potency [2]: inactive | outcome [3]: inactive | Potency [4]: inactive | Potency [5]: inactive | Potency [9]: inactive

C=CCN1CCc2c(cc(O)c(O)c2Br)[C@@H](c2ccccc2)C1
Potency [2]: inactive | outcome [3]: inactive | Potency [4]: inactive | Potency [5]: inactive | Potency [9]: inactive | Potency [10]: inactive

Nc1nc2c(nc(Br)n2C2OC3COP(=O)(O)O[C@@H]3C2O)c(=O)[nH]1 (some centres not stated)
Potency [2]: inactive | outcome [3]: inactive | Potency [4]: inactive | Potency [5]: inactive | Potency [9]: inactive | Potency [10]: inactive | Potency [14]: inactive | max response [11]: 9.58%

O=C1Cc2c([nH]c3ccc(Br)cc23)-c2ccccc2N1
Potency [2]: inactive | outcome [3]: inactive | Potency [4]: 5.8 µM (active) | Potency [5]: 2.59 µM (active) | Potency [9]: inactive | Potency [10]: inactive | Potency [14]: inactive

O=C(O)Cc1ccc(O)c(O)c1
Potency [2]: inactive | outcome [3]: inactive | Potency [4]: inactive | Potency [5]: inactive | Potency [9]: inactive | Potency [10]: inactive | Potency [14]: inactive

C[N+](C)(C)CC=O
Potency [2]: inactive | outcome [3]: inactive | Potency [4]: inactive | Potency [5]: inactive | Potency [9]: inactive | Potency [10]: inactive | Potency [14]: inactive | max response [11]: 21.1%

CCN1C(=O)C=CC1=O
Potency [2]: inactive | outcome [3]: inactive | Potency [4]: inactive | Potency [5]: inactive | Potency [9]: inactive | Potency [10]: inactive | Potency [14]: inactive | max response [11]: 14.2%

NC1(C(=O)O)CCc2cc(C(=O)O)ccc21 (configuration not stated)
Potency [2]: inactive | outcome [3]: inactive | Potency [4]: inactive | Potency [5]: inactive | Potency [9]: inactive | Potency [10]: inactive | Potency [14]: inactive | max response [11]: 9.78%

N[C@H](C(=O)O)c1cc(O)cc(O)c1
Potency [2]: inactive | outcome [3]: inactive | Potency [4]: inactive | Potency [5]: inactive | Potency [9]: inactive | Potency [10]: inactive | Potency [14]: inactive

CCCCCCCCCCC(C)(C)C(=O)Nc1c(OC)cc(OC)cc1OC
Potency [2]: inactive | outcome [3]: inactive | Potency [4]: inactive | Potency [5]: inactive | Potency [9]: inactive | Potency [10]: inactive | Potency [14]: inactive | max response [11]: -6%

NOCC(=O)O
Potency [2]: inactive | outcome [3]: inactive | Potency [4]: inactive | Potency [5]: inactive | Potency [9]: inactive | Potency [10]: inactive | Potency [14]: inactive | max response [11]: -2.42%

CC(C)Cn1c(=O)n(C)c(=O)c2[nH]cnc21
Potency [2]: inactive | outcome [3]: inactive | Potency [4]: inactive | Potency [5]: inactive | Potency [9]: inactive | Potency [10]: inactive | Potency [14]: inactive | max response [11]: 4.24%

Clc1nccc2c1ccc1ccccc12
Potency [2]: inactive | outcome [3]: inactive | Potency [4]: inactive | Potency [5]: inactive | Potency [9]: inactive | Potency [10]: inactive | Potency [14]: inactive | max response [11]: 7.1%

O=C(O)C1=CCCNC1
Potency [2]: inactive | outcome [3]: inactive | Potency [4]: inactive | Potency [5]: inactive | Potency [9]: inactive | Potency [10]: inactive | Potency [14]: inactive | max response [11]: 15%

CN(C)CCCc1cc(C(=O)Nc2ccc(-c3ccncc3)cc2)ccc1O
Potency [2]: inactive | outcome [3]: inactive | Potency [4]: inactive | Potency [5]: inactive | Potency [9]: inactive | Potency [10]: inactive

CN(C)S(=O)(=O)c1ccc2c(c1)/C(=C/c1cc3c([nH]1)CCCC3)C(=O)N2
Potency [15]: 0.0972 µM (active) | outcome [16]: inactive | Potency [2]: inactive | outcome [3]: inactive | Potency [4]: inactive | Potency [9]: inactive | max response [11]: -2.03%

O=C(N[C@@H](Cc1ccccc1)C(=O)CCl)OCc1ccccc1
Potency [2]: inactive | outcome [3]: inactive | Potency [4]: inactive | Potency [5]: inactive | Potency [9]: inactive | Potency [10]: inactive | Potency [14]: inactive

CC(=O)C(C)=O
outcome [1]: inactive | outcome [3]: inactive | Potency [4]: inactive | Potency [5]: inactive | outcome [6]: inactive | outcome [7]: inactive | max response [8]: -2.25% | Potency [9]: inactive | Potency [10]: inactive | Potency [14]: inactive | max response [11]: 0.793% | max response [12]: -4.3% | Potency [13]: inactive

CC[n+]1c(/C=C/C=C2/N(C)c3ccccc3C2(C)C)sc2ccccc21
Potency [2]: inactive | outcome [3]: inactive | Potency [4]: inactive | Potency [5]: inactive | Potency [9]: inactive | Potency [10]: inactive

CCCCCCCCCC(=O)NC(CN1CCOCC1)[C@H](O)c1ccccc1 (some centres not stated)
Potency [2]: inactive | outcome [3]: inactive | Potency [4]: inactive | Potency [5]: inactive | Potency [9]: inactive | Potency [10]: inactive | Potency [14]: inactive | Potency [11]: 3.55 µM (active)

COc1ccc(NC(=O)c2ccc(-c3ccc(-c4noc(C)n4)cc3C)cc2)cc1N1CCN(C)CC1
Potency [2]: inactive | outcome [3]: inactive | Potency [4]: 20.6 µM (active) | Potency [5]: inactive | Potency [9]: inactive | Potency [10]: inactive | Potency [14]: inactive

N[C@@H](Cc1ccc(F)cc1)C(=O)O
Potency [2]: inactive | outcome [3]: inactive | Potency [4]: inactive | Potency [5]: inactive | Potency [9]: inactive | Potency [10]: inactive | Potency [14]: inactive | max response [11]: 19.5%

C/C(=C\c1ccc(C(=O)O)cc1)c1ccc2c(c1)C(C)(C)CCC2(C)C
Potency [2]: inactive | outcome [3]: inactive | Potency [4]: inactive | Potency [5]: inactive | outcome [6]: inactive | max response [8]: -1.94% | Potency [9]: inactive | Potency [10]: inactive | Potency [14]: inactive | max response [11]: 19.4% | max response [12]: -16.6% | Potency [13]: 39.8 µM (active)

CC(=O)O[C@H]1CC2(C)[C@@H](C[C@@H](O)[C@H]3[C@@]4(C)CC[C@@H](O)[C@@H](C)[C@@H]4CC[C@@]32C)C1=C(CCC=C(C)C)C(=O)O (some centres not stated)
Potency [2]: inactive | outcome [3]: inactive | Potency [4]: inactive | Potency [5]: inactive | Potency [9]: inactive | Potency [10]: inactive | Potency [14]: inactive | max response [11]: 12.4%

CN1C2CCC1CC(OC(c1ccccc1)c1ccccc1)C2 (configuration not stated)
Potency [2]: inactive | outcome [3]: inactive | Potency [4]: inactive | Potency [5]: inactive | Potency [9]: inactive | Potency [10]: inactive | Potency [14]: inactive | max response [11]: 31%
